The whole screen tested about 2,300 compounds, of which about 330 (14%) showed activity. These entries were drawn from the full list. Unmarked numbers belong to inactive results.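 Rule for the calls: active = median modified Z-score above 1.96; inactive = 1.96 or below.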
The compounds below were run on HepG2 Srxn1-GFP reporter cells (+30 nM CDDO-Me) (assay: Srxn1-GFP intensity median modified Z-score relative to plate median; higher = stronger NRF2 / oxidative stress reporter activation, active = hit call of the paper). Settings: 10 µM; exposure time: 24h.
Summary of the method: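 Per-cell cytoplasmic GFP was measured on confocal images of formaldehyde-fixed, Hoechst-stained HepG2 Srxn1-GFP BAC reporter cells, excluding images with fewer than 100 cells. Before this, the cells (20,000 per well, 96-well plates) were co-exposed for 24 h to compound at 10 μM and an NRF2 activator at 30 nM with ≤0.1% DMSO, in three replicate plates. Each value is the median over replicates of the per-plate modified Z-score of GFP intensity. That score was scaled with 1.4826 × median absolute deviation.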

Row | SMILES | Srxn1-GFP intensity median modified Z-score
1 | CC[C@H]1OC(=O)C(C)[C@@H](O[C@H]2C[C@@](C)(OC)[C@@H](O)[C@H](C)O2)[C@H](C)[C@@H](O[C@@H]2O[C@H](C)C[C@H](N(C)C)[C@H]2O)[C@](C)(OC)CC(C)C(=O)C(C)[C@@H](O)[C@]1(C)O (stereo partly drawn) [euspeclibcmpd669] | 1.56
2 | Oc1cc2c(cc1O)=C1c3ccc(O)c(O)c3OCC1(O)C=2 (stereo not drawn) [euspeclibcmpd1969] | -0.521
3 | Nc1cc(-c2ccncc2)c[nH]c1=O [euspeclibcmpd524] | -0.435
4 | CC1CN(C(=O)CSc2nc3ccc(Br)cc3c3nc(=O)c(-c4ccccc4)nn23)CC(C)O1 (stereo not drawn) | 2.28 (active)
5 | CC(C)CC1NC(=O)C(CCCN)NC(=O)C(C(C)C)NC(=O)C(Cc2ccc(O)cc2)NC(CCC(=O)O)C(=O)NC(CC(N)=O)C(=O)C(Cc2ccccc2)NC(=O)C(Cc2ccccc2)NC(=O)C2CCCN2C(=O)C(Cc2ccccc2)NC1=O (stereo not drawn) [euspeclibcmpd1841] | 2.86 (active)
6 | CCCCCCCC/C=C/CCCCCCCCOP(=O)(O)OCC[N+](C)(C)C [euspeclibcmpd1773] | 1.28
7 | COc1cc(O)c2c(=O)cc(-c3ccc(O)cc3)oc2c1 [euspeclibcmpd2253] | 0.0845
8 | COc1cc(O)c(C(=O)C=Cc2ccc(O)c(OC)c2)c(OC)c1 [euspeclibcmpd2193] | -0.497
9 | COc1ccc2c(c1)OCC(Cc1ccc(O)c(OC)c1)C2=O (stereo not drawn) [euspeclibcmpd1837] | 0.677
10 | COc1cnc(=NS(=O)(=O)c2ccc(N)cc2)[nH]c1 [euspeclibcmpd408] | -0.161
11 | CCC[C@@H]1C[C@@H](C(=O)N[C@@H]([C@H]2O[C@H](SC)[C@H](O)[C@@H](O)[C@H]2O)[C@@H](C)O)N(C)C1 | 1.1
12 | CC(CCC(=O)O)C1CC[C@H]2C3[C@H](O)C[C@@H]4C[C@H](O)CCC4(C)[C@H]3C[C@H](O)C12C (stereo partly drawn) [euspeclibcmpd1325] | -0.323
13 | Cc1cc(O)c(C)c(O)c1C(=O)O [euspeclibcmpd2002] | -0.247
14 | COc1ccc(-c2cc(=O)c3cc(OC)ccc3o2)cc1 [euspeclibcmpd2272] | -0.0301
15 | CCN(CC)Cc1ccc(N=c2cc[nH]c3cc(Cl)ccc23)cc1O [euspeclibcmpd22] | 3.72 (active)
16 | Cc1cccc(N(C)C(=S)Oc2ccc3ccccc3c2)c1 [euspeclibcmpd299] | 8.23 (active)
17 | COC(=O)/C(=C1\OC(=O)C(c2ccccc2)C1=O)c1ccccc1 (stereo not drawn) [euspeclibcmpd1487] | 1.05
18 | COCC1(C)NC(=O)N(CCC(=O)Nc2cc(C)on2)C1=O (stereo not drawn) | 1.16
19 | C[C@@H](COc1ccccc1)N[C@H](C)[C@H](O)c1ccc(O)cc1 [euspeclibcmpd167] | 4.4 (active)
20 | CN(C)CCCN1c2ccccc2Sc2ccc(Cl)cc21 [euspeclibcmpd59] | 0.609
21 | O=C(C(O)CO)C(O)CO (stereo not drawn) [euspeclibcmpd2280] | -0.0858
22 | COc1ccc(=NS(=O)(=O)c2ccc(N)cc2)[nH]n1 [euspeclibcmpd409] | -0.327
23 | N[C@@H]1[C@@H](O)[C@H](O)[C@@H](CO)O[C@H]1O [euspeclibcmpd140] | 0.0216
24 | CCn1cc(C(=O)O)c(=O)c2cc(F)c(N3CCN(C(=O)CCSC)CC3)cc21 | 0.401

Row | SMILES | Srxn1-GFP intensity median modified Z-score
25 | C[C@]12CCC(OC(=O)c3ccccc3)CC1CCc1ccccc12 (stereo partly drawn) [euspeclibcmpd2434] | 0.0569
26 | CC[C@H](/C=C/C(C)C1CCC2C3CC=C4CC(=O)CC[C@]4(C)C3CC[C@]12C)C(C)C (stereo partly drawn) [euspeclibcmpd1667] | -0.11
27 | C#C[C@]1(O)CCC2C3CCc4cc(O)ccc4C3CC[C@@]21C (stereo partly drawn) [euspeclibcmpd121] | 0.17
28 | CC(=O)O[C@H]1CC2CCC3C(CC[C@@]4(C)C3C[C@H]([N+]3(C)CCCCC3)[C@@H]4OC(C)=O)[C@@]2(C)C[C@@H]1N1CCCCC1 (stereo partly drawn) [euspeclibcmpd853] | -0.182
29 | c1ccc(-c2ccc(C(c3ccccc3)n3ccnc3)cc2)cc1 (stereo not drawn) [euspeclibcmpd741] | 3.36 (active)
30 | COC(=O)C(NC(=O)CCCCn1cnc2c(N)ncnc21)C(C)C (stereo not drawn) | 1.19
31 | CC(=O)O/C1=C2\C(C)[C@@H](OC(=O)C(O)[C@@H](NC(=O)c3ccccc3)c3ccccc3)C[C@@](O)([C@@H](OC(=O)c3ccccc3)C3[C@](C)(C1=O)[C@@H](O)C[C@H]1OC[C@@]31OC(C)=O)C2(C)C (stereo partly drawn) [euspeclibcmpd631] | 0.274
32 | CNCc1ccccc1 [euspeclibcmpd1631] | -0.463
33 | CN1CCN(CC/C=C2\c3ccccc3Sc3ccc(S(=O)(=O)N(C)C)cc32)CC1 [euspeclibcmpd294] | 4.72 (active)
34 | COc1ccc(C2COc3c(ccc(O)c3OC)C2)c(OC)c1O (stereo not drawn) [euspeclibcmpd1831] | 1.65
35 | CCC[C@@H]1CC(C(=O)N[C@H]([C@H]2O[C@H](SC)[C@H](O)[C@@H](O)[C@H]2O)[C@H](C)O)N(C)C1 (stereo partly drawn) [euspeclibcmpd172] | 0.221
36 | CCCCC(=O)O[C@]1(C(=O)CO)[C@@H](C)CC2C3CC=C4CC(=O)C=C[C@]4(C)[C@@]3(F)C(O)C[C@@]21C (stereo partly drawn) [euspeclibcmpd36] | -0.635
37 | COc1cc(NS(C)(=O)=O)ccc1N=c1c2ccccc2[nH]c2ccccc12 [euspeclibcmpd557] | -1.65
38 | Cc1[nH]oc(=NS(=O)(=O)c2ccc(N)cc2)c1C [euspeclibcmpd283] | -0.063
39 | NCCc1c[nH]cn1 [euspeclibcmpd147] | 0.0512
40 | NC(C=O)C(O)NNCc1ccc(O)c(O)c1O (stereo not drawn) [euspeclibcmpd32] | -0.0581
41 | COCCCCC(=NOCCN)c1ccc(C(F)(F)F)cc1 [euspeclibcmpd828] | -0.302
42 | CC(=O)c1c(O)c(C)c(O)c2c1OC1=CC(=O)C(C(C)=O)C(=O)C12C (stereo not drawn) [euspeclibcmpd1449] | 12.3 (active)
43 | COc1ccc(CCN(C)CCCC(C#N)(c2ccc(OC)c(OC)c2)C(C)C)cc1OC (stereo not drawn) [euspeclibcmpd958] | 5.38 (active)
44 | C=C(C)[C@H]1C=CC(C(=O)O)CC1 (stereo partly drawn) [euspeclibcmpd1451] | -0.188
45 | CCN(CC)CCOC(=O)c1ccc(N)cc1 [euspeclibcmpd248] | -0.882
46 | O=C(O)c1ccccc1Nc1ccccc1 [euspeclibcmpd1737] | -0.16
47 | CC(=O)Oc1ccccc1C(=O)Oc1ccccc1C(=O)O [euspeclibcmpd1749] | -0.327
48 | COc1ccc(C(=O)O)c(O)c1OC [euspeclibcmpd1494] | -0.416
